Results on 60 compounds are retold here after PubChem BioAssay AID1850 (Southern Research Specialized Biocontainment Screening …, 2009).

The campaign covered roughly 310,000 compounds. About 1,000 (0.32%) were called active. The rule behind the calls is not given here. These entries were drawn from the full list. Entries with a potency or affinity are not part of this list.

In general, inhibition refers to the change of the read-out against control, counted positive when it falls.

The assay can be described thus: Inhibition of PhoP regulon, Salmonella typhi GFP reporter cells, confirmation, 4 h (AID 1850).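 Note: 0% = induced wells with vehicle and 100% = uninduced wells.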 The settings on record: Salmonella Typhi PhoP-promoter GFP reporter, fluorescence, at 50 µM, active compounds read high.
As to `O=C(COC(=O)CCC(=O)c1ccc(F)cc1)NCc1ccco1`, the inhibition is 11.3% (inactive).

With `COC(=O)c1sc2ccccc2c1NC(=O)c1ccc(S(=O)(=O)N2CCCCC2)cc1`, the inhibition was 10.9% (inactive).

As to `CN(CCOc1ccc(Cl)cc1)C(=O)C1CCN(C(=O)c2ccc(Cl)cc2)CC1`, the inhibition is -3.38% (inactive). On to `CC(=O)NC(c1ccccc1)c1cc([N+](=O)[O-])c2cccnc2c1O` (stereo not given), for which the inhibition was 0.16% (inactive). As for `CC(C)C(=O)NC(c1cccs1)c1cc([N+](=O)[O-])c2cccnc2c1O` (stereo not given), the figure is -8.78% (inactive); as for `CCCC(=O)NC(c1cccs1)c1cc([N+](=O)[O-])c2cccnc2c1O` (stereo not given), -5.59% (inactive); as for `CCCC(=O)NC(c1ccco1)c1cc(Cl)c2cccnc2c1O` (stereo not given), -13.5% (inactive).

With `COc1ccc(S(=O)(=O)N2CCOCC2)cc1N=Nc1sc(N)nc1-c1ccccc1`, the inhibition is 0.93% (inactive). Consider `CCCCCCCCOC(=O)C[N+](C)(C)C/C=C(/C)Cl`, for which the inhibition is -1.52% (inactive).

Take `CCCCCOC(=O)CC(C(=O)OCCCCC)N1CCCCC1` (stereo not given): the inhibition is 1.36% (inactive). As for `CCCCCCCCCCOC(=O)C[N+](C)(C)C/C=C(/C)Cl`, the inhibition was -3.67% (inactive). Turning to `CCCCOC(=O)C1CCCC(C(=O)OCCCC)N1` (stereo not given), the inhibition was 2.58% (inactive).

As for `CC12CN3CCN(CC(C3)/C1=N/NC(=O)Nc1ccccc1)C2`, the inhibition is 3.04% (inactive).

On to `CCOc1ccc(NC(=O)CN(C)C(=O)c2cn3ccccc3n2)cc1OCC`, for which the inhibition is -2.5% (inactive). In the case of `O=C(c1ccc(F)cc1)C1CCN(C(=S)Nc2ccc(F)cc2)CC1`, the inhibition was 1.13% (inactive). In the case of `C/C(=N\NC(=O)c1nnn(-c2nonc2N)c1-c1ccc2c(c1)OCO2)c1ccccc1`, the inhibition is -37.7% (inactive).

Consider `CC1CN(CCOc2ccc(Cl)cc2Cl)CC(C)O1` (stereo not given), for which the inhibition was 10.8% (inactive).

For the compound `CC1CC(C)CN(CCOc2cccc(Cl)c2Cl)C1` (stereo not given), the inhibition was -0.58% (inactive). Take `CC1CC(C)CN(S(=O)(=O)N2CCCC(C(=O)NCCc3ccccc3)C2)C1` (stereo not given): the inhibition was 6.06% (inactive). Consider `NS(=O)(=O)c1ccc(CCNC(=O)c2cc([N+](=O)[O-])ccc2N2CCCCC2)cc1`, for which the inhibition was 7.9% (inactive).

Regarding `O=C(CCc1ccc(S(=O)(=O)N2CCOCC2)cc1)N1CCN(Cc2ccc3c(c2)OCO3)CC1`, the inhibition was -0.09% (inactive). Consider `CCN1CCN(CCNC(=O)c2ccc(/C=C3/Sc4ccccc4N(Cc4cccc(Cl)c4)C3=O)cc2)CC1`, for which the inhibition is 47.7% (inactive). On to `CCN1CCN(CCNC(=O)c2ccc3c(c2)N(Cc2ccc(F)cc2)C(=O)c2ccccc2S3=O)CC1` (stereo not given), for which the inhibition was -3.27% (inactive). For `Cc1ccc(C(=O)Nc2cccc(C(=O)NC3CCCCC3)c2)cc1`, the inhibition is 7.56% (inactive). On to `CCOC(=O)c1c(C)c(-c2ccccc2)n(CC(=O)N2CCN(C)CC2)c1C`, for which the inhibition was -2.34% (inactive). Regarding `O=C1Nc2ccccc2Nc2ccc([N+](=O)[O-])cc21`, the inhibition is -12.2% (inactive). Consider `O=C1Nc2ccccc2C1=Nc1cccc([N+](=O)[O-])c1`, for which the inhibition was 6.17% (inactive).

As to `COc1ccccc1OCc1ccc(C(=O)NCc2ccco2)o1`, the inhibition is -2.77% (inactive). With `O=C(N/N=C/c1sc2ccccc2c1O)c1ccccc1`, the inhibition was -3.49% (inactive). Take `COc1ccc(C(=O)N/N=C/c2c[nH]c3ccccc23)cc1`: the inhibition is 4.58% (inactive). For the compound `COc1ccc2cc(C(=O)N/N=C/c3sc4ccccc4c3O)ccc2c1`, the inhibition was -4.14% (inactive). With `O=C(N/N=C/c1ccccc1O)c1cccc2ccccc12`, the inhibition is 3.31% (inactive). Turning to `Cc1ccc(CN2CCCN(Cc3ccc(F)cc3Cl)S2(=O)=O)cc1`, the inhibition was 0.28% (inactive). With `O=C(O)C1CC(O)CN1c1nc(Cl)ccc1[N+](=O)[O-]` (stereo not given), the inhibition is 4.36% (inactive). The figure for `O=C1CC2(CCCC2)Oc2ccccc21` is 9.18% (inactive). For the compound `CC(C)(C)c1cc(NCc2ccccn2)n2ncc(-c3ccc(Cl)cc3)c2n1`, the inhibition was -9.09% (inactive).

Consider `CC(C)(C)c1cc(NCCCn2ccnc2)n2ncc(-c3ccc(Cl)cc3)c2n1`, for which the inhibition was -8.35% (inactive). On to `CC(C)Nc1cc(C(C)(C)C)nc2c(-c3ccccc3)cnn12`, for which the inhibition was 0.99% (inactive). As for `CC(C)(C)c1cc(NCCCn2ccnc2)n2ncc(-c3ccccc3)c2n1`, the inhibition is 12.3% (inactive). As for `COC(=O)[C@@H](NC(=O)N1CCC(Cc2ccccc2)CC1)C(C)C`, the inhibition is -13.1% (inactive). As for `CC(C)C(C(=O)NCC1CCCO1)N(C(=O)CNS(=O)(=O)c1ccc(F)cc1)C1CCCCC1` (stereo not given), the figure is -5.01% (inactive). For `CC1(C)N=C(N)NC(Nc2ccccc2)=N1`, the inhibition was 3.29% (inactive). Turning to `Cc1ccccc1NC1=NC(C)(C)N=C(N)N1`, the inhibition was 2.17% (inactive). Turning to `Cc1cccc(C)c1NC1=NC(C)(C)N=C(N)N1`, the inhibition was -2.14% (inactive). For `Cc1cccc(NC2=NC(C)(C)N=C(N)N2)c1`, the inhibition was -5.24% (inactive). The figure for `CCCCC(=O)N/N=C/c1ccc(N2CCOCC2)c([N+](=O)[O-])c1` is 5.66% (inactive). For the compound `O=C(c1cc(Cl)cc(Cl)c1)N1CCN(c2cc(C(F)(F)F)nc3ccccc23)CC1`, the inhibition is 0.46% (inactive). As to `CN1N=C(C(C)(C)C)CC1=O`, the inhibition is -12.7% (inactive). For the compound `OCCC1CN(Cc2nc3ccccc3[nH]2)CCN1C1CCCC1` (stereo not given), the inhibition was 3.25% (inactive). For `COc1cc(C(=O)O/N=C2/C=C(C)C(=O)C=C2C)cc(OC)c1OC`, the inhibition is -6.02% (inactive).

With `COc1cc(C(=O)ON=C2C=C(C)C(=O)C(C)=C2)cc(OC)c1OC`, the inhibition is -6.42% (inactive). As to `CCc1ccccc1N(CC(=O)N1CCCC1)S(C)(=O)=O`, the inhibition was 6.01% (inactive). As for `CCNc1c2c(nc3ccccc13)CC(C)(C)CC2=O`, the figure is -3.19% (inactive); as for `Cc1c2c(nc3ccccc13)CC(C)(C)CC2=O`, -15.3% (inactive); as for `CCC(=NCc1cccnc1)c1c(O)n(-c2ccc(C)cc2)c(=O)[nH]c1=O`, -4.52% (inactive). On to `O=C(COc1ccc2c3c(c(=O)oc2c1)CCC3)N[C@@H](CSCc1ccccc1)C(=O)O`, for which the inhibition is 11.7% (inactive). Take `N#C/C(=C\c1cc(O)c(O)c(O)c1)C(N)=O`: the inhibition was 5.26% (inactive). For the compound `CCOC(=O)c1ccc(CNCc2ccccc2)cc1`, the inhibition was -2.61% (inactive).

On to `CCOC(=O)c1ccc(CNCc2ccc(C)cc2)cc1`, for which the inhibition is -2.32% (inactive). The figure for `Cc1noc(C)c1COc1ccc(C(=O)N2CCN(S(=O)(=O)c3ccc(Cl)cc3)CC2)cc1` is -8.91% (inactive).
